# Source: publication PMC7862700, “An all-to-all approach to the identification of sequence-specific readers for epigenetic DNA modifications on cytosine”
# Tests used:
# Assay in all cases: DAPPL (digital affinity profiling via proximity ligation, sequencing); 10 mM Tris-HCl pH 7.5, 50 mM NaCl, 1 mM DTT, 4% glycerol, room temperature, 30 min; GST-TFs on glutathione beads, 16-mer random dsDNA library, 0.1% formaldehyde crosslink after washing; high values mean tight binding
# [1] = target: T1, FLI1 (Homo sapiens, UniProt Q01543 1-452); settings: protein: recombinant; tags: N-terminal GST; dsDNA, one strand shown
# T1 sequence: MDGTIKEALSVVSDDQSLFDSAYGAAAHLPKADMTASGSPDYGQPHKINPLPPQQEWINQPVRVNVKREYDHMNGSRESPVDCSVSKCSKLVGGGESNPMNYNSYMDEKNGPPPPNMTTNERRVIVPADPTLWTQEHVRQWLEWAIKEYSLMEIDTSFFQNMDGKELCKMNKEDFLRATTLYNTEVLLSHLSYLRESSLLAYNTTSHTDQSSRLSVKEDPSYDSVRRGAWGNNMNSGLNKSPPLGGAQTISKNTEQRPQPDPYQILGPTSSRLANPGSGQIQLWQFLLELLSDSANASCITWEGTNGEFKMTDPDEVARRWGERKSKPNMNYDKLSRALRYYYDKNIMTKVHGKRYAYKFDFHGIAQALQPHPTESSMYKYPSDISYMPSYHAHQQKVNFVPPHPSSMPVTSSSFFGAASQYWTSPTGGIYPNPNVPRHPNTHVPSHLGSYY
# How it was run: (§1)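 Sequencing on an Illumina NextSeq500 followed washing, crosslinking with 0.1% formaldehyde, proximity ligation (BsaI/T4 ligase, 1 h, 37 °C) and PCR amplification of pools that had been incubated for 30 min at room temperature with 200 nmole of a random double-stranded 16-mer DNA library in Tris/NaCl/DTT/glycerol buffer. Each pool held DNA-barcoded human transcription factors, expressed in yeast as GST fusions and captured on glutathione beads, plus a tag-only sample. Binding signal is a hexamer's read frequency for a factor divided by its frequency in the tag-only sample.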
# [2] = target: T2, ELK1 (Homo sapiens, UniProt P19419 1-428); settings: protein: recombinant; tags: N-terminal GST; dsDNA, one strand shown
# T2 sequence: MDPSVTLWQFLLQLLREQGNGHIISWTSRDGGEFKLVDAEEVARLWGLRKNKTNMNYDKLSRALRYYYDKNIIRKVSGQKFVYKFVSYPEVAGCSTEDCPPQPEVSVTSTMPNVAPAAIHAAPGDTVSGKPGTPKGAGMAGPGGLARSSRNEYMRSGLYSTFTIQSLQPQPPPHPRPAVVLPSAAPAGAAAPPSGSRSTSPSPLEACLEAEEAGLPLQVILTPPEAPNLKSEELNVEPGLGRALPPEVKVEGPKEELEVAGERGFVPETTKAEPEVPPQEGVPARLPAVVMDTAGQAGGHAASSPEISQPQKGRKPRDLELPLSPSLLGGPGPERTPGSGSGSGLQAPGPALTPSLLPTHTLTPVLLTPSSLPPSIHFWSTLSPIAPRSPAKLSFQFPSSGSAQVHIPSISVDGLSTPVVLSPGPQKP
# How it was run: as §1
# [3] = target: T3, GABPA (Homo sapiens, UniProt Q06546 1-454); settings: protein: recombinant; tags: N-terminal GST; dsDNA, one strand shown
# T3 sequence: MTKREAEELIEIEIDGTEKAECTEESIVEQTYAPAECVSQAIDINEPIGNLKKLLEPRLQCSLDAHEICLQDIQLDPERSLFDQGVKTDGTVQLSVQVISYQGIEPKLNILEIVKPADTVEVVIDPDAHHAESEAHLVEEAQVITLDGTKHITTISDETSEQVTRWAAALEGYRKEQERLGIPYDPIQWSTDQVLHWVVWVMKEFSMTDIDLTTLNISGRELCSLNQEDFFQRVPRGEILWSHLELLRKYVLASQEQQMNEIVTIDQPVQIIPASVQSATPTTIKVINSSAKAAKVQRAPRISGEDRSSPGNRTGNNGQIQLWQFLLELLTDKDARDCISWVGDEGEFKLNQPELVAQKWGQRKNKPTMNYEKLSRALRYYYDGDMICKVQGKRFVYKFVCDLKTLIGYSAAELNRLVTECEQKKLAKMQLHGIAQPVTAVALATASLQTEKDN
# How it was run: as §1
# [4] = target: T4, ERG (Homo sapiens, UniProt P11308 1-479); settings: protein: recombinant; tags: N-terminal GST; dsDNA, one strand shown
# T4 sequence: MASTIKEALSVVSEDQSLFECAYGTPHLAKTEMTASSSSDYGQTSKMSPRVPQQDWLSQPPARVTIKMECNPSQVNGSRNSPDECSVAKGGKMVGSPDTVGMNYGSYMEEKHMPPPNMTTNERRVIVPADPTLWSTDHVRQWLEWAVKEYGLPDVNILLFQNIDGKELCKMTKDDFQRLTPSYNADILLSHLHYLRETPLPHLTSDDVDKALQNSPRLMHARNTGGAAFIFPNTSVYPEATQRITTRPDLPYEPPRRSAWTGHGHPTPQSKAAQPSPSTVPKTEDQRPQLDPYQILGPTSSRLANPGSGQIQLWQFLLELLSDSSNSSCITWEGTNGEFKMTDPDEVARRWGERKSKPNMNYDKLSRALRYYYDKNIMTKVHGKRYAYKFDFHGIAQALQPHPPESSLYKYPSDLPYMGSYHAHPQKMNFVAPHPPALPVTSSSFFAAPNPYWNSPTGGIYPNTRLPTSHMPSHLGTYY
# How it was run: as §1
# [5] = target: ELF1 (Homo sapiens, UniProt P32519 1-619); settings: protein: recombinant; tags: N-terminal GST; dsDNA, one strand shown
# How it was run: as §1
# [6] = target: T5, EHF (Homo sapiens, UniProt Q9NZC4 1-300); settings: protein: recombinant; tags: N-terminal GST; dsDNA, one strand shown
# T5 sequence: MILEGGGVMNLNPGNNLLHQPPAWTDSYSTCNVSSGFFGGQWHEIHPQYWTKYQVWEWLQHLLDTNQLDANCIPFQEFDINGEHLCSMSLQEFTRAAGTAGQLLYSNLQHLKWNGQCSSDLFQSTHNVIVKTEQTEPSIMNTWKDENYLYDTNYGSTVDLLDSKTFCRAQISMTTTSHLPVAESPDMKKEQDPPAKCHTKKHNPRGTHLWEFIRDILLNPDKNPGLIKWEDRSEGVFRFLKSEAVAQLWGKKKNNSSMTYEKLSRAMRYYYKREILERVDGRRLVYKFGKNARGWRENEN
# How it was run: as §1
# [7] = target: SPI1 (Homo sapiens, UniProt P17947 1-270); settings: protein: recombinant; tags: N-terminal GST; dsDNA, one strand shown
# How it was run: as §1
# [8] = target: SPIB (Homo sapiens, UniProt Q01892 1-262); settings: protein: recombinant; tags: N-terminal GST; dsDNA, one strand shown
# How it was run: as §1
# [9] = target: T6, ELK3 (Homo sapiens, UniProt P41970 1-407); settings: protein: recombinant; tags: N-terminal GST; dsDNA, one strand shown
# T6 sequence: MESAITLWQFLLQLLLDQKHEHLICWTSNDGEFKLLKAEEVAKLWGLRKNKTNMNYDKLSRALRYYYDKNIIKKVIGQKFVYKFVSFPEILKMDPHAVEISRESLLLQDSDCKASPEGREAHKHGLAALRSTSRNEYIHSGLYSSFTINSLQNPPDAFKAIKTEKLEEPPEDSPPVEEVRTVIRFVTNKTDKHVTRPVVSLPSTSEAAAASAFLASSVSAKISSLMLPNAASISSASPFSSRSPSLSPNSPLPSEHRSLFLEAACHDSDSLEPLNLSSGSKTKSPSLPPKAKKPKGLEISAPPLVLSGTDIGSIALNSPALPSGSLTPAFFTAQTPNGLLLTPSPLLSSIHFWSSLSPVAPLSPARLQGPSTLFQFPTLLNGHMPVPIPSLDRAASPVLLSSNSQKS
# How it was run: as §1
# [10] = target: T7, FEV (Homo sapiens, UniProt Q99581 1-238); settings: protein: recombinant; tags: N-terminal GST; dsDNA, one strand shown
# T7 sequence: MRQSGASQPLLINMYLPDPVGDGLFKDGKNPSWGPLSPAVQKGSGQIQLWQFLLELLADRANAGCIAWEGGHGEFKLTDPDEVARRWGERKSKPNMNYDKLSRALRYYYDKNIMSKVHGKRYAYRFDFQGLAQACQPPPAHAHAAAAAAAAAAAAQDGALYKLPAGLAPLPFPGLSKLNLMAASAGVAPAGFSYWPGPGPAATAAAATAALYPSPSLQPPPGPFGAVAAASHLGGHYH
# How it was run: as §1
# [11] = target: ETV5 (Homo sapiens, UniProt P41161 1-510); settings: protein: recombinant; tags: N-terminal GST; dsDNA, one strand shown
# How it was run: as §1
# [12] = target: HSF1 (Homo sapiens, UniProt Q00613 1-529); settings: protein: recombinant; tags: N-terminal GST; chain copies: 3; dsDNA, one strand shown
# How it was run: as §1
# [13] = target: T8, SPIC (Homo sapiens, UniProt Q8N5J4 1-248); settings: protein: recombinant; tags: N-terminal GST; dsDNA, one strand shown
# T8 sequence: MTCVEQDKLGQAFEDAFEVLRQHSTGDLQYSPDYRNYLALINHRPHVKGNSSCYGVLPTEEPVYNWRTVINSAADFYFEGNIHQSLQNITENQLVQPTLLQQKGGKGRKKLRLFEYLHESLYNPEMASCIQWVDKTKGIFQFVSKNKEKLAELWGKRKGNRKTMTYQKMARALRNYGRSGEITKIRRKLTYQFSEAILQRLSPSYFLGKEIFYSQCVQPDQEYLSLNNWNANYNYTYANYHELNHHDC
# How it was run: as §1
# [14] = target: ELF4 (Homo sapiens, UniProt Q99607 1-663); settings: protein: recombinant; tags: N-terminal GST; dsDNA, one strand shown
# How it was run: as §1
# [15] = target: T9, ELK4 (Homo sapiens, UniProt P28324-2 1-405); settings: protein: recombinant; tags: N-terminal GST; dsDNA, one strand shown
# T9 sequence: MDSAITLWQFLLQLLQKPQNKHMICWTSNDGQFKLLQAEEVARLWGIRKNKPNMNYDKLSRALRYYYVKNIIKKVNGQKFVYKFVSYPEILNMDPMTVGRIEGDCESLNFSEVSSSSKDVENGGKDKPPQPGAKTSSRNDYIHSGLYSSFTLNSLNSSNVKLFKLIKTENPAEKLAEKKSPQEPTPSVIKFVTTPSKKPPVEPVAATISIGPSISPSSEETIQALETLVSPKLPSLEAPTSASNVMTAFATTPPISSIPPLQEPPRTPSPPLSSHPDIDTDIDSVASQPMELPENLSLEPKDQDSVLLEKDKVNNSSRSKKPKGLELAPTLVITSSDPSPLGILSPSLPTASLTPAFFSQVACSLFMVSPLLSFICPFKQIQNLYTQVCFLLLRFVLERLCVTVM
# How it was run: as §1
# [16] = target: T10, ETV2 (Homo sapiens, UniProt O00321 1-342); settings: protein: recombinant; tags: N-terminal GST; dsDNA, one strand shown
# T10 sequence: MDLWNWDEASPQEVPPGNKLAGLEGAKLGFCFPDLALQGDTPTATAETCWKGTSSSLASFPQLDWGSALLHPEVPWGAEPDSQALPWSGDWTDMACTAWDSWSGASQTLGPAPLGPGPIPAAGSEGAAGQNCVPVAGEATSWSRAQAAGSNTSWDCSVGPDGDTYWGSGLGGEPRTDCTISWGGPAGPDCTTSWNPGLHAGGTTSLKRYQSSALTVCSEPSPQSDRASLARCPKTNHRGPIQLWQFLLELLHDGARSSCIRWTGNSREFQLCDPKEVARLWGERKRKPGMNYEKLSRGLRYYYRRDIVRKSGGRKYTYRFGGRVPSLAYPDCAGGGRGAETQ
# How it was run: as §1
# [17] = target: T11, ELF3 (Homo sapiens, UniProt P78545 1-371); settings: protein: recombinant; tags: N-terminal GST; dsDNA, one strand shown
# T11 sequence: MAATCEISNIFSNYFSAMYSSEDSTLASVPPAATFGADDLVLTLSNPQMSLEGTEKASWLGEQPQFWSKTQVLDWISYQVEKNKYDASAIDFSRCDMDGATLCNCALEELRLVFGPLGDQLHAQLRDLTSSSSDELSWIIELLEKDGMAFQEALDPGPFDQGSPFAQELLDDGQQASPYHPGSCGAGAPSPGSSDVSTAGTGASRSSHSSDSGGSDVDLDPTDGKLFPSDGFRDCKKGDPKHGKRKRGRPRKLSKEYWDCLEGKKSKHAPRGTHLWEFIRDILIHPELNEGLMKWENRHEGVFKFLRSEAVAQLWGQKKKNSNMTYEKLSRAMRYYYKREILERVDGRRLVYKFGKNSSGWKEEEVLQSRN
# How it was run: as §1
# [18] = target: CRX (Homo sapiens, UniProt O43186 1-299); settings: protein: recombinant; tags: N-terminal GST; dsDNA, one strand shown
# How it was run: as §1
# [19] = target: ETV1 (Homo sapiens, UniProt P50549 1-477); settings: protein: recombinant; tags: N-terminal GST; dsDNA, one strand shown
# How it was run: as §1
# ETV1, sequence (P50549 whole entry): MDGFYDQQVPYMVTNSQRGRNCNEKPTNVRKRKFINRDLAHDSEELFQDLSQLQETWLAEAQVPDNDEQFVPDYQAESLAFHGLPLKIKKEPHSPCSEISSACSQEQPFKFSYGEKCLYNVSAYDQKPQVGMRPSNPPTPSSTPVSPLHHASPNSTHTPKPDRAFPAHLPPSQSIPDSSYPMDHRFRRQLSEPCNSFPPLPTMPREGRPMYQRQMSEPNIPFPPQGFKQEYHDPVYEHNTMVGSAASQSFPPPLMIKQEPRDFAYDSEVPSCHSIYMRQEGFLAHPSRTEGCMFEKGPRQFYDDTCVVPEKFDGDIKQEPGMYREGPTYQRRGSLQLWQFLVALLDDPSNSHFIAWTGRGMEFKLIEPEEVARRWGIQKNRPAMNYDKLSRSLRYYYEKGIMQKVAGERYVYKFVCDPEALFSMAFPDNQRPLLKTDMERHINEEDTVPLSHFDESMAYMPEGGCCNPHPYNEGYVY
# ELF1, sequence (P32519 whole entry): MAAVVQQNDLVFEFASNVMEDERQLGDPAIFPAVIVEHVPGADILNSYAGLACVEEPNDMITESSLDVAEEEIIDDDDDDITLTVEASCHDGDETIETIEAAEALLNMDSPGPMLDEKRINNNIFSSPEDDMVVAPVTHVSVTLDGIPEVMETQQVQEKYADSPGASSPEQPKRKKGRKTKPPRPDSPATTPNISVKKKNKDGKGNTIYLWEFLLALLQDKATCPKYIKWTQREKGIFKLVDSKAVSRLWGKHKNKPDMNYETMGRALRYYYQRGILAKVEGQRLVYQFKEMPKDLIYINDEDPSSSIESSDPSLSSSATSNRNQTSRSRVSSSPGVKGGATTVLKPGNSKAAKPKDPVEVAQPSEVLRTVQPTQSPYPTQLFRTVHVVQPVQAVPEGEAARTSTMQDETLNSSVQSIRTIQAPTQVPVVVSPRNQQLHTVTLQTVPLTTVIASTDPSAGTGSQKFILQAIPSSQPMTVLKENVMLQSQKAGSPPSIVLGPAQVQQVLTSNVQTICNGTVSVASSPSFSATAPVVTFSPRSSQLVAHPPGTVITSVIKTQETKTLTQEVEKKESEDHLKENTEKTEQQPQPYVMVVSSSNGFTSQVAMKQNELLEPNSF
# HSF1, sequence (Q00613 whole entry): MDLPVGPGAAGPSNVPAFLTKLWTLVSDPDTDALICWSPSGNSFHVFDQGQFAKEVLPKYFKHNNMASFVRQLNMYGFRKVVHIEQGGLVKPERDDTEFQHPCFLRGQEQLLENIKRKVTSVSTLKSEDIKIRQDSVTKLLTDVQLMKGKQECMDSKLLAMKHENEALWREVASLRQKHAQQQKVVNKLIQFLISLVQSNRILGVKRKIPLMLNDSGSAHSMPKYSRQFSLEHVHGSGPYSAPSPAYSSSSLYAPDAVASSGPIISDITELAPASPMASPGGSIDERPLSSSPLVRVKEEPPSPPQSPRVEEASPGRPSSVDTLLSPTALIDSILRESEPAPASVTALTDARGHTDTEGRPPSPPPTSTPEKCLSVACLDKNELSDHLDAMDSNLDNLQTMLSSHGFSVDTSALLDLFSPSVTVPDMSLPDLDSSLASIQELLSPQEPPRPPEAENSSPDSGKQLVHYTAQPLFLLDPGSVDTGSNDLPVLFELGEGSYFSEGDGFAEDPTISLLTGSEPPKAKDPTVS
# ETV5, sequence (P41161 whole entry): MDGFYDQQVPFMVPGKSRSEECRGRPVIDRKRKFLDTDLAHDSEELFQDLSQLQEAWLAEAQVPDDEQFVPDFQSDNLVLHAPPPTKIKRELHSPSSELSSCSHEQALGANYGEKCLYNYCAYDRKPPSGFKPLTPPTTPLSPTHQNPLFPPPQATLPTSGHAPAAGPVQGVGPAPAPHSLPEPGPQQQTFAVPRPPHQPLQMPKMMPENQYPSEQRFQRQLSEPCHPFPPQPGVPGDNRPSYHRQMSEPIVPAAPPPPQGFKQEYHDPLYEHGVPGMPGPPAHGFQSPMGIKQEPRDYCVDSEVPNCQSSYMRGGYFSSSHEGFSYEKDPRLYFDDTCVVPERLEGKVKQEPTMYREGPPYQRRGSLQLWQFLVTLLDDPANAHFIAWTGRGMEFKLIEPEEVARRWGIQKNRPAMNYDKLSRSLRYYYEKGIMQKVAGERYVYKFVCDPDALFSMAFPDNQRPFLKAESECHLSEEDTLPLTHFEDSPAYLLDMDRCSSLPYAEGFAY
# ELF4, sequence (Q99607 whole entry): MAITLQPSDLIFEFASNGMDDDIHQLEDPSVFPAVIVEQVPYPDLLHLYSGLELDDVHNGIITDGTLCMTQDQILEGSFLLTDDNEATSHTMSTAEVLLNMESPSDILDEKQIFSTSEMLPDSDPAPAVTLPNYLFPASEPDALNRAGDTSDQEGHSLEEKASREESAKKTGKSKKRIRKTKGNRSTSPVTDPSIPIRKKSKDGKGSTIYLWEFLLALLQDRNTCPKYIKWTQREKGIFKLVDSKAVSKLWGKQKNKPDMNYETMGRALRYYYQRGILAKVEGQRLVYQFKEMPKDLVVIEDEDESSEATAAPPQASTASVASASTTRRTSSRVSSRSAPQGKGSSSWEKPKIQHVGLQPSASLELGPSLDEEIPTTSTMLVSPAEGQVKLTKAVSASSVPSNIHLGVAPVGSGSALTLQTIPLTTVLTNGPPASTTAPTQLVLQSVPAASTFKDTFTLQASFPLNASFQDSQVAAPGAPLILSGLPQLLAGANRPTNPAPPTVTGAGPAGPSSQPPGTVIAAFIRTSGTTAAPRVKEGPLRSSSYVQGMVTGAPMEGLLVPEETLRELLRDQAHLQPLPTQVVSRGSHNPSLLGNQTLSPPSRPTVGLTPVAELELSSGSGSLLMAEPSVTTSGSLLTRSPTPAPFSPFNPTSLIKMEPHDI
# CRX, sequence (O43186 whole entry): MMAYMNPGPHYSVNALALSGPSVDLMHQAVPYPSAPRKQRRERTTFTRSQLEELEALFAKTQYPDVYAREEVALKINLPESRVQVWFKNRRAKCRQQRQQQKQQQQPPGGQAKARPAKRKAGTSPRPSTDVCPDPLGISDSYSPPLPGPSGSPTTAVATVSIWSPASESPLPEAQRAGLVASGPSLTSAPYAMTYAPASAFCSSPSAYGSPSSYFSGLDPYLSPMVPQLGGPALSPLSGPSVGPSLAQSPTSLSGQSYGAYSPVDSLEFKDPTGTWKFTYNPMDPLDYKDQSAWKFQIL
# SPIB, sequence (Q01892 whole entry): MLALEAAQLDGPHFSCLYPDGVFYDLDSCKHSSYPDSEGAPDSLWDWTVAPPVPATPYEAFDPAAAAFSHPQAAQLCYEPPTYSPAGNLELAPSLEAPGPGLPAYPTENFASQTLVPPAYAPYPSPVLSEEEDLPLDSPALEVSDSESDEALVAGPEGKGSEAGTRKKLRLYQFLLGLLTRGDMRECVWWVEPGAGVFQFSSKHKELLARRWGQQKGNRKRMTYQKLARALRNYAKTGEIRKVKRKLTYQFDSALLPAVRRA
sequence,measurement,setting,value
CCAAAA,binding signal,[1],"1.09 fold enrichment (6-mer frequency, TF over GST control)"
same,binding signal,[2],"1.13 fold enrichment (6-mer frequency, TF over GST control)"
same,binding signal,[3],"1.16 fold enrichment (6-mer frequency, TF over GST control)"
same,binding signal,[4],"1.12 fold enrichment (6-mer frequency, TF over GST control)"
same,binding signal,[5],"1.17 fold enrichment (6-mer frequency, TF over GST control)"
same,binding signal,[6],"1.15 fold enrichment (6-mer frequency, TF over GST control)"
same,binding signal,[7],"1.29 fold enrichment (6-mer frequency, TF over GST control)"
same,binding signal,[8],"1.12 fold enrichment (6-mer frequency, TF over GST control)"
same,binding signal,[9],"1.13 fold enrichment (6-mer frequency, TF over GST control)"
same,binding signal,[10],"1.2 fold enrichment (6-mer frequency, TF over GST control)"
same,binding signal,[11],"1.19 fold enrichment (6-mer frequency, TF over GST control)"
same,binding signal,[12],"1.17 fold enrichment (6-mer frequency, TF over GST control)"
same,binding signal,[13],"1.05 fold enrichment (6-mer frequency, TF over GST control)"
same,binding signal,[14],"1.19 fold enrichment (6-mer frequency, TF over GST control)"
same,binding signal,[15],"1.05 fold enrichment (6-mer frequency, TF over GST control)"
same,binding signal,[16],"1.28 fold enrichment (6-mer frequency, TF over GST control)"
same,binding signal,[17],"1.03 fold enrichment (6-mer frequency, TF over GST control)"
same,binding signal,[18],"1.06 fold enrichment (6-mer frequency, TF over GST control)"
same,binding signal,[19],"1.18 fold enrichment (6-mer frequency, TF over GST control)"
